Compounds with a hit are over-represented: about 3.3% of the library has one in this group of screens.
WT yeast gro inh – growth inhibition of WT strain, primary screen, mitochondrial fusion inhibitor project, WT and mutant strains, chemical genetic; inhibition, % at 10 µM; mitochondrial fusion phenotypic screen; hit rate 2.1% among 190,000; in the data active means inhibition above about 58%; tested in S. cerevisiae
ROMK mod – ROMK potassium channel modulators, primary screen, cell-based, thallium flux, MLSMR library. Tet-inducible ROMK, thallium flux fluorescence; actives lie on both sides. hit rate 2% among 130,000. ATP-sensitive inward rectifier potassium channel 1 (Homo sapiens), P48048. B-score at 10 µM;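 active means signal ratio slope over the read window, or its plate-corrected B-score, at least 3 SD from the plate mean, either direction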;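 further: B-score of the F/F0 ratio slope over 7 to 12 s after thallium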
Arbovirus inh – antivirals against arbovirus infection, primary screen, cell-based, full library, 10K replicate subset. arbovirus infection cell-based antiviral screen. inhibition, % at 10 µM. hit rate 0.37% among 200,000. AID 1251, 2008; in the data active means inhibition above about 30%
PERK inh – block of dimerizer-induced PERK translation repression, primary screen, PERK inhibitor project, CHO PERK-DD cells, SEAP luminescence, HTS | Eukaryotic translation initiation factor 2-alpha kinase 3 (Homo sapiens), Q9NZJ5 | CHO PERK-DD fusion, SEAP luminescence translation reporter | inhibition, % at 5.6 µM | hit rate 0.17% among 220,000 | AID 1416, 2008;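 active means inhibition above the mean inhibition of all tested compounds plus 3 SD, set separately per screening campaign, cut at about 2.9% in these data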;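 further: PERK kinase domain activated by AP20187 dimerizer at 100 nM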
Target sequence (Q9NZJ5 whole entry, looked up, the tested form may be a part): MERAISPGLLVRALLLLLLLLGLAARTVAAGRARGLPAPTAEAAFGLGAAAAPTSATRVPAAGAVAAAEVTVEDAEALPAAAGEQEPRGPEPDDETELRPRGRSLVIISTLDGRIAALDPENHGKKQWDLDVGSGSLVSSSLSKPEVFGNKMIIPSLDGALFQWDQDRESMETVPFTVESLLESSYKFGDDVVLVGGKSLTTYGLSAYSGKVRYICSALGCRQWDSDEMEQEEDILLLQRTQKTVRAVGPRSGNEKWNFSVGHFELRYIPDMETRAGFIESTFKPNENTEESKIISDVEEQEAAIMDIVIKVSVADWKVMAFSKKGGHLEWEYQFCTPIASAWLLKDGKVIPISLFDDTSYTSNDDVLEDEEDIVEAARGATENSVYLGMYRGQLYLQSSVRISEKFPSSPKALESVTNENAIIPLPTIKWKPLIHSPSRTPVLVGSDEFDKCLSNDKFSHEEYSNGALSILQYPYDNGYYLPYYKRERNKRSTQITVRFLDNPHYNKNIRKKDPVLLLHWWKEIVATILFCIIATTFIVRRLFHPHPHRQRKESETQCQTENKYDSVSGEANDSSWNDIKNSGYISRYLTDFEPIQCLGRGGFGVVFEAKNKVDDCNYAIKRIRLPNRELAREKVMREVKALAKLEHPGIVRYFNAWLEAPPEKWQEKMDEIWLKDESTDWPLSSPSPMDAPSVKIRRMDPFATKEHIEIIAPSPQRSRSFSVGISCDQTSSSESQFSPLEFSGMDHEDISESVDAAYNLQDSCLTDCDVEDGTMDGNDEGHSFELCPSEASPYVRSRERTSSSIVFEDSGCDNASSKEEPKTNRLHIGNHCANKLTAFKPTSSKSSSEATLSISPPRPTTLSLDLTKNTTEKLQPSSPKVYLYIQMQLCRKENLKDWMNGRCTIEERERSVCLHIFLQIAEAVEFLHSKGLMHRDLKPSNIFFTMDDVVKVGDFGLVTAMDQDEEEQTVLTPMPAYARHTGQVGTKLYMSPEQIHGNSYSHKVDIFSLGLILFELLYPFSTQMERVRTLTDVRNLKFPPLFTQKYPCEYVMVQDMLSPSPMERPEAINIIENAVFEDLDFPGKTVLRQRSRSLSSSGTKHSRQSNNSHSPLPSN
Large screens that a line does not name were inactive.

CCOC(=O)C1CCN(c2c(C(=O)c3ccccc3)cnc3ccc(Cl)cc23)CC1	WT yeast gro inh 75.2
COc1ccc(C(=O)/C=C/C(=O)N(Cc2ccc3c(c2)OCO3)C(C(=O)NC2CCCCC2)c2ccncc2)c(O)c1 (centres undefined)	none
CCC(=O)NNc1ccc(Br)cc1	WT yeast gro inh 69
CCC1(C)OCC(Cn2c3ccccc3c3ccccc32)O1 (centres undefined)	WT yeast gro inh 61
CC(Nc1ccc(Cl)cc1)c1cc(Cl)ccc1O (centres undefined)	WT yeast gro inh 74.5
O=C(O)CSc1cc(C(=O)c2cc(F)ccc2O)cn2c(=O)c3c(-c4ccccc4)csc3nc12	none (no result: WT yeast gro inh, ROMK mod, Arbovirus inh)
CCC(=O)Nc1ccc(S(=O)(=O)Nc2cccc(C)c2)cc1OC	none
Clc1ccccc1Cn1c(/C=C/c2ccco2)nc2ccccc21	WT yeast gro inh 78
Cc1cc(Cl)ccc1NC(=S)NCCC(c1ccccc1)c1ccccc1	WT yeast gro inh 74 (no result: ROMK mod)
O=C(NC1=NCCS1)c1cccc2ccccc12	WT yeast gro inh 81.3
CC(=O)c1c(C)c(C)c2n1CCn1c(C)ccc1-2	none (no result: WT yeast gro inh, ROMK mod, Arbovirus inh)
Cc1cccc(-c2cc3nc4c(c(N5CCOCC5)n3n2)CCCC4)c1	WT yeast gro inh 69 (no result: ROMK mod)
COc1ccc(N2C(=O)N(Cc3cccc(F)c3)c3ccccc3S2(=O)=O)cc1	none
O=C(NCc1ccccc1)c1ccc(C(=O)N(C2CCCCC2)C2CCCCC2)cc1	WT yeast gro inh 61.5
Cc1cc(C)n2c(SCC(=O)N(C)C3CCCCC3)nnc2n1	none
C=CCNC(=S)NCC1COc2ccccc2O1 (centres undefined)	none
CC(C)(Oc1ccc(Cl)cc1)C(=O)NC1=NN(c2ccccc2)C(=O)C1	Arbovirus inh 35.2
Clc1ccc(Oc2cccc(/C=N/n3cnnc3)c2)cc1	WT yeast gro inh 68 (no result: ROMK mod)
CCN(c1ccccc1)S(=O)(=O)c1ccc(F)cc1	none (no result: ROMK mod)
O=C(O)c1ccccc1N/N=C\c1ccnc2ccccc12	Arbovirus inh 31
COc1cc(Cl)c(C)cc1NC(=O)CN(C)Cc1cccc(OC)c1OC	WT yeast gro inh 59
O=C(O)c1cc(S(=O)(=O)N2CCOCC2)c(Sc2ccccn2)cc1Sc1ccccn1	none (no result: ROMK mod)
CCOC(=O)c1cnc(SC)nc1Sc1cc(Cl)ccc1Cl	WT yeast gro inh 71.4 (no result: ROMK mod)
COc1ccc(-c2noc(CSc3nc(-c4ccccc4)cc(=O)[nH]3)n2)cc1OC	Arbovirus inh 52
CC1=NN(C(N)=S)C(=O)C1N=Nc1ccccc1 (centres undefined)	WT yeast gro inh 70
CCC(C)(C)c1ccc(OCCCC[n+]2ccccc2)c(C(C)(C)CC)c1	WT yeast gro inh 92.6, ROMK mod -3.69
CCOC(=O)C(=NC(C)CC)NNc1ccc(Br)cc1 (centres undefined)	WT yeast gro inh 70
CCc1cc(C(=O)O)c(NC(=O)C(c2ccccc2)c2ccccc2)s1	Arbovirus inh 34.7
CCOc1ccccc1N1CCN(C(=O)c2ccncc2)CC1	none (no result: ROMK mod)
O=C(CSc1ccncc1)Nc1ccc2ccccc2c1	none
CCC1C(c2ccccc2)N(C)C(c2ccccc2)CC1(O)c1ccccc1 (centres undefined)	WT yeast gro inh 76 (no result: ROMK mod)
Cc1nc(N2CCCCC2C)c2c(C)c(C(=O)Nc3ccccc3C(F)(F)F)sc2n1 (centres undefined)	WT yeast gro inh 75.3
Cc1nc2ccc(NC(=O)c3cc([N+](=O)[O-])cc([N+](=O)[O-])c3Cl)cc2s1	none (no result: ROMK mod)
COCCNC(=O)CC(NS(=O)(=O)c1ccc(C)cc1)c1ccco1 (centres undefined)	WT yeast gro inh 73 (no result: ROMK mod)
CN(C)c1ccnc(N(Cc2ccccc2)Cc2ccccc2)c1C#N	WT yeast gro inh 80.5
CCC1=NN2C(=N)/C(=C/c3cc(C)n(Cc4ccccc4)c3C)C(=O)N=C2S1	none (no result: WT yeast gro inh, ROMK mod, Arbovirus inh)
CCOc1cc(CNCCN2CCOCC2)ccc1OCc1ccccc1Cl	none
CCCCOc1ccc(C(=O)NC)cc1	none
Cc1nc2ccc(NC(=O)c3nn(CC(C)C)c(=O)c4ccccc34)cc2s1	WT yeast gro inh 64
CCCCCCn1c(COc2ccccc2F)nnc1SCC(=O)c1c(N)n(C)c(=O)n(C)c1=O	none
Cc1ccc(C)c(N=Nc2nc3ccccc3n2C)c1	WT yeast gro inh 82 (no result: ROMK mod)
CCS(=O)(=O)Nc1ccc(-c2cc(-c3ccccc3)c3cc(C)ccc3n2)cc1	WT yeast gro inh 90 (no result: ROMK mod)
COC(=O)c1cc2sccc2n1CC(=O)N(C)c1ccccc1	none (no result: ROMK mod)
Cc1c(Cl)cccc1NC(=S)NCCC(c1ccccc1)c1ccccc1	WT yeast gro inh 78

Screening data from PubChem BioAssay.
